Assay [1] has as its system Wnt5a (protein binding on small-molecule microarray). Briefly: small molecules binding Wnt5a protein – biophysical, small-molecule microarray, 635/667 nm fluorescence, primary screen (AID 1142).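 Note: fluorescence read at 667 nm with signal to noise per printed feature.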 The following applies: 635 nm fluorescence, higher = more signal.
A short description of assay [2]: ATP-based viability of Huh7 replicon cells – cell-based, CellTiter-Glo luminescence, basal, 48 h, cytotoxicity control for HCV replication inhibitor project, primary screen (AID 1143).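 Note: Huh7 hepatoma cells carrying a hepatitis C replication reporter with no stimulus; test concentration not given here.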 The note with it: higher = more signal, called active from +8 up or from −8 down.
Assay [3] can be described thus: basal CRE-LacZ reporter activity in PC12 – cell-based, unstimulated, primary screen (AID 1145). The note with it: no forskolin, luminescence, 4.5 h, higher = more signal, called active from +8 up or from −8 down.
A short description of assay [4]: forskolin-driven CRE-LacZ activity in PC12 – cell-based, CRE-LacZ reporter, forskolin-stimulated, primary screen (AID 1146).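 Note: PC12 cells with 6xCRE LacZ reporter stimulated by forskolin 10 µM; beta-galactosidase reporter signal reflecting CREB driven transcription.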 The following applies: luminescence, 4.5 h, higher = more signal, called active from +8 up or from −8 down.
In assay [5] the target is Streptavidin (Streptomyces avidinii) (UniProt P22629). Briefly: compounds binding control protein streptavidin – biophysical, small-molecule microarray, 635/667 nm fluorescence, artefact control for SMM compound annotation, primary screen (AID 1147).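 Note: signal reflects streptavidin binding to arrayed compounds as a control protein.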 The following applies: higher = more signal.
The nature of assay [6]: probe aInhba binding on compound microarray – biochemical, small-molecule microarray, 635/667 nm fluorescence, primary screen (AID 1148).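 Note: score merges 667nm spot fluorescence with signal-to-noise for antibody binding to printed compounds.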 The following applies: higher = more signal.
Assay [7] concerns the target Torsin-1A (Homo sapiens) (UniProt O14656). Briefly: TOR1A wild-type binding on microarray – cell lysate, small-molecule microarray, lysate, 635/667 nm, primary screen (AID 1149). The note with it: COS7 hTOR1A-WT lysate, 635 nm fluorescence, higher = more signal.
The target is the same in assay [8]. Briefly: torsin A mutant lysate binding on microarrays – cell lysate, small-molecule microarray, COS7 lysate, 635/667 nm fluorescence, primary screen (AID 1150).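 Note: score pools 667 nm emission and signal to noise measuring lysate protein binding.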 The following applies: COS7 hTOR1A mutant lysate, 635 nm fluorescence, higher = more signal.
The test system of assay [9] is Sonic hedgehog protein (Shh). Briefly: Sonic hedgehog microarray binding compounds – biochemical, small-molecule microarray, 635/667 nm fluorescence, primary screen (AID 1151).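 Note: Shh protein binding to compounds spotted on small-molecule microarray slides; score combines spot fluorescence intensity with signal-to-noise across triplicate slides.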 The following applies: 635 nm fluorescence, higher = more signal.
The nature of assay [10]: optical density shifts of acrAB sulA E. coli – strain DRC41, OD650, 48 h, E. coli filamentation inducer project, primary screen (AID 1152).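 Note: E. coli MC1000 strain DRC41 lacking acrAB efflux pump and sulA.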 The note with it: higher = more signal, called active from +8 up or from −8 down.
Assay [11] in a line: probe aLefty1 binding on compound microarray – biochemical, small-molecule microarray, 635/667 nm fluorescence, primary screen (AID 1153).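 Note: score merges spot fluorescence with signal-to-noise ratio from the scanned slide images.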 The note with it: higher = more signal.
Assay [12] can be described thus: plasmodial surface anion channel blockers, osmotic lysis – cell-based, P. falciparum Indochina, OD700, 1 h, primary screen (AID 1154). The following applies: P. falciparum Indochina infected RBC osmotic lysis, higher = more signal, called active from +8 up or from −8 down.
Assay [13] is described as follows: plasmodial surface anion channel blockers, osmotic lysis – cell-based, P. falciparum Indochina, OD700, 2 h, primary screen (AID 1155).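 Note: lysis reports solute entry through the parasite surface anion channel PSAC.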 The following applies: P. falciparum Indochina infected erythrocytes, higher = more signal, called active from +8 up or from −8 down.
A short description of assay [14]: changes in parasitized red cell lysis, either direction – P. falciparum Indochina, OD700, 3 h, PSAC antagonist project, primary screen (AID 1156). The following applies: P. falciparum-infected erythrocytes, osmotic lysis, higher = more signal, called active from +8 up or from −8 down.
Assay [15] is described as follows: plasmodial surface anion channel blockers, osmotic lysis – cell-based, P. falciparum Indochina, OD700, 18 h, primary screen (AID 1157). The following applies: P. falciparum Indochina infected erythrocytes, osmotic lysis OD700, 18 h; higher = more signal, called active from +8 up or from −8 down.
Assay [16] in a line: S6 kinase pathway phospho-S6 level changes – cell-based, A549, cytoblot, luminescence, serum-stimulated, primary screen (AID 1158).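 Note: serum-stimulated A549 lung adenocarcinoma cells; signal is phosphorylated S6 detected by cytoblot immunostaining with HRP secondary.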 The note with it: 5 h, higher = more signal.
The target in assay [17] is NADPH oxidase 2 (Homo sapiens) (UniProt P04839). Briefly: compounds shifting NOX2 Amplex Red fluorescence – cell-based, HEK293-NOX2, PMA-stimulated, NOX inhibitor project, primary screen (AID 1159). Note: test concentration not given here. The following applies: 45 min, higher = more signal, called active from +8 up or from −8 down.
For assay [18], the target named is NADPH oxidase 4 (Homo sapiens) (UniProt Q9NPH5). Briefly: compounds shifting NOX4 Amplex Red fluorescence – cell-based, HEK293-NOX4, tetracycline-induced, NOX inhibitor project, primary screen (AID 1160). The following applies: HEK293-NOX4, Amplex Red H2O2 fluorescence, 45 min; higher = more signal, called active from +8 up or from −8 down.
Assay [19] has as its target NADPH oxidase 5 (Homo sapiens) (UniProt Q96PH1). Briefly: compounds shifting NOX5 Amplex Red fluorescence – cell-based, HEK293-NOX5, NOX inhibitor project, primary screen (AID 1161). The note with it: HEK293-NOX5, ionomycin, 45 min, higher = more signal.
Assay [20] in a line: compound effects on lung adenocarcinoma cell viability – A549, calcein-AM fluorescence, 48 h, basal, profiling panel (AID 1162). Note: test concentration not given here. The following applies: higher = more signal.

Active and inactive are the calls of the source.

Chain of NADPH oxidase 5 (Homo sapiens) (Q96PH1 whole entry, looked up): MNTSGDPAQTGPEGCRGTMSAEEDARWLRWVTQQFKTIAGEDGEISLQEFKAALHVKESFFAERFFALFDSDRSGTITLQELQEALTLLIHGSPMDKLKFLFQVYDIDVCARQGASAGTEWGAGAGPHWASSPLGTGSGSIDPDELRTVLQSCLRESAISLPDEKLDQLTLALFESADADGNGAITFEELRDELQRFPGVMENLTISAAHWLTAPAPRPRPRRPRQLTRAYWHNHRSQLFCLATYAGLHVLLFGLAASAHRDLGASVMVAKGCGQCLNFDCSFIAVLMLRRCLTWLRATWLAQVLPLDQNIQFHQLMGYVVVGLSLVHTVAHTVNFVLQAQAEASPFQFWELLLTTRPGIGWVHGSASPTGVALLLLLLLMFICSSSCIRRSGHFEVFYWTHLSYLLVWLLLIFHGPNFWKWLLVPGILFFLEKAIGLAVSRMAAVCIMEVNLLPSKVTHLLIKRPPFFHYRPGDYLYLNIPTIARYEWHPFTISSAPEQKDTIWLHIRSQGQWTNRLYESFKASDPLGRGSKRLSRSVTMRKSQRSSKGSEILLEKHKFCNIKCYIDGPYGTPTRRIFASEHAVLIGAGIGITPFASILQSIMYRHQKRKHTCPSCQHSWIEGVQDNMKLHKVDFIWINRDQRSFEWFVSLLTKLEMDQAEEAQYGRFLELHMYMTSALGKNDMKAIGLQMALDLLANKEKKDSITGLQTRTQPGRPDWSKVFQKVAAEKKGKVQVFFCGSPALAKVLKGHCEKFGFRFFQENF
Chain of Torsin-1A (Homo sapiens) (O14656 whole entry, looked up): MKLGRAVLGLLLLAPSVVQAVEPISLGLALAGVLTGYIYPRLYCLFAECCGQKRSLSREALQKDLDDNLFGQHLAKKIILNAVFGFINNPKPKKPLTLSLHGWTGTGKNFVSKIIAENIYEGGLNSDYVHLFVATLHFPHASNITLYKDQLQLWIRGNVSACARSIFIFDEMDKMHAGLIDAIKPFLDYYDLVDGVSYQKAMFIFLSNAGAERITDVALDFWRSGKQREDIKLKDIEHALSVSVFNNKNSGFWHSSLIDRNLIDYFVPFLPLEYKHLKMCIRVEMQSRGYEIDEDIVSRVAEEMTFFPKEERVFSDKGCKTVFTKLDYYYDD
Chain of NADPH oxidase 2 (Homo sapiens) (P04839 whole entry, looked up): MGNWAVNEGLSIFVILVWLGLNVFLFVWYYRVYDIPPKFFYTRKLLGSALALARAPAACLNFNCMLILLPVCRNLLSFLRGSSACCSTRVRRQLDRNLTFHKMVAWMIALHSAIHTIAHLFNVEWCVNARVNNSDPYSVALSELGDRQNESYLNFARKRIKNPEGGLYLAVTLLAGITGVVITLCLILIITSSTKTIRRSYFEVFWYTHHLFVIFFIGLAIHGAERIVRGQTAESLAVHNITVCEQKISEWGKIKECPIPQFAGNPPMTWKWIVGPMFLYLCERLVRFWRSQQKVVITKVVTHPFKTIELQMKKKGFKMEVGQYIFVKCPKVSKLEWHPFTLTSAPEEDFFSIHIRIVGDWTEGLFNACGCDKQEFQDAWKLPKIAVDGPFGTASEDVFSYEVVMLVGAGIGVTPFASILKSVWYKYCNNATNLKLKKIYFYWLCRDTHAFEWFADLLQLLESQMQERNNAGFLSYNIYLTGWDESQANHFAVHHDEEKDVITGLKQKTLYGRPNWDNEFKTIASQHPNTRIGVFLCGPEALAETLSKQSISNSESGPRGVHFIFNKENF
Chain of NADPH oxidase 4 (Homo sapiens) (Q9NPH5 whole entry, looked up): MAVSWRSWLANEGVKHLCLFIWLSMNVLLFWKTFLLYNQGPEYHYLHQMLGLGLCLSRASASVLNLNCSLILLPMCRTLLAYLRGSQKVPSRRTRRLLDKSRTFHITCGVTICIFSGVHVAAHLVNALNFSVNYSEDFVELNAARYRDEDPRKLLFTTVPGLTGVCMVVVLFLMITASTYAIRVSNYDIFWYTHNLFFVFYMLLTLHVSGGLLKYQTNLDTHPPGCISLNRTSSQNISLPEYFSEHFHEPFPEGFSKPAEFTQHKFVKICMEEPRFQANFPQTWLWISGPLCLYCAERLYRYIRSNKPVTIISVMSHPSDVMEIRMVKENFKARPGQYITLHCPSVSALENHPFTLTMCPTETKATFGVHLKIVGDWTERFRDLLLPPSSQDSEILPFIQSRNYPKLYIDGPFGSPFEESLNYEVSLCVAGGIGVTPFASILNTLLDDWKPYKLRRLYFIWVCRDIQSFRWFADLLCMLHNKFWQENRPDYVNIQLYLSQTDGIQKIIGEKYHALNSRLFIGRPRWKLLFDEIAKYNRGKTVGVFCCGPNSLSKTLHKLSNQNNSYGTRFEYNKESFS
Chain of Streptavidin (Streptomyces avidinii) (P22629 whole entry, looked up): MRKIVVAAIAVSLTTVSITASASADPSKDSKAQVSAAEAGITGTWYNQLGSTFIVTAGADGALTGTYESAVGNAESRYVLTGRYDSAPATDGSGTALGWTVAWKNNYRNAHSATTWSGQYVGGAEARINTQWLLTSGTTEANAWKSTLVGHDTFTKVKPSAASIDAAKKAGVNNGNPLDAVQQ

In the case of `CCCCC(=C=CC[C@@H](O)c1ccc(OCCO)cc1)C[C@@H](O)c1cc(Cl)cc(Cl)c1O`, the composite z-score in assay [1] is 0.145; in [5], 0.414; in assay [6], 0.0536; in the assay with Torsin-1A (Homo sapiens) [7] it was -0.0726; with Torsin-1A (Homo sapiens) [8], 1.01; in [9], 0.184. The composite z-score in assay [11] was -0.147. Besides, the z-score in assay [2] was -2.71 (inactive); in assay [3], 14.3 (active); in [4], -2.04 (inactive); in [10] it was 1.55 (inactive); in assay [12] it was 20.3 (active); in assay [13] it was 4.24 (inactive). Besides, the z-score in assay [14] is 1.41 (inactive); in assay [15] it was 0.159 (inactive); in assay [16] it was 0.903; in [17] it was 0.444 (inactive); in assay [18] it was 0.55 (inactive); in [19] it was -1.14. The z-score in assay [20] is 2.24.

In the case of `C=CC[C@@H](OC(=O)Nc1ccc(SC)cc1)c1ccc(OCCO)cc1`, the composite z-score was -0.248 in [1]; -0.761 in [5]; -0.202 in [6]; 1.76 with Torsin-1A (Homo sapiens) [7]; 0.972 with Torsin-1A (Homo sapiens) [8]; 0.43 in assay [9]. In addition, in [11], the composite z-score was determined as 0.197. The z-score in assay [2] was -0.89 (inactive); in [3], 14.4 (active); in assay [4], -0.595 (inactive); in assay [10], -0.0217 (inactive); in assay [12], 27.1 (active); in [13] it was 18.6 (active). The z-score was 0.616 (inactive) in [14]; -0.016 (inactive) in assay [15]; -0.506 in assay [16]; -2.02 (inactive) in assay [17]; -0.346 (inactive) in [18]; -2.26 in assay [19]. Moreover, the z-score in assay [20] was 1.13.

Turning to `CC(C)CCC[C@@H](C)[C@H]1CC[C@@]2(C)C3=C(CC[C@]12C)[C@@]1(C)CC[C@H](OC(=O)CCl)C(C)(C)C1CC3` (stereo not given in full), the composite z-score in assay [1] is 0.109; in [5], 0.0285; in [6], -0.251; with Torsin-1A (Homo sapiens) [7], 0.662; with Torsin-1A (Homo sapiens) [8], 0.358; in [9] it was 0.588. This compound came in with a composite z-score in [11] of -0.194. Moreover, the z-score in assay [2] is -0.186 (inactive); in assay [3], 1.3 (inactive); in assay [4] it was -0.731 (inactive); in [10] it was 3.33 (inactive); in [12], -0.0025 (inactive); in assay [13], -0.116 (inactive). Also, the z-score in [14] is -0.417 (inactive); in assay [15], 0.01 (inactive); in assay [16], 0.413; in assay [17], -0.776 (inactive); in [18], 0.446 (inactive); in [19], 0.517. For the same compound, the z-score in [20] is 1.98.

As to `C=C(COC)C(=O)CC[C@H](OC(=O)c1cccnc1)c1cccc(OCCO)c1`, the composite z-score is 1 in [1]; -0.347 in assay [5]; 0.345 in assay [6]; 2.35 with Torsin-1A (Homo sapiens) [7]; 0.0556 in the assay with Torsin-1A (Homo sapiens) [8]; 2.06 in [9]. Further, in assay [11], the composite z-score was 0.75. Further, the z-score in assay [2] was -0.365 (inactive); in [3] it was 6.86 (inactive); in assay [4] it was 0.309 (inactive); in [10], 1.05 (inactive); in assay [12] it was 10.4 (active); in assay [13] it was 1.47 (inactive). For the same compound, the z-score in assay [14] was 0.934 (inactive); in assay [15] it was 0.577 (inactive); in [16], -0.597; in [17] it was 0.936 (inactive); in assay [18], 0.743 (inactive); in assay [19], -1.3. Also, in [20], the z-score was 0.18.

On to `CO[C@H]1O[C@H](CO)[C@@H](OC(=O)Nc2ccccc2)[C@H](OC(=O)Nc2ccc3c(c2)OCO3)[C@H]1OC(=O)Nc1ccc2c(c1)OCO2`, for which the composite z-score in [1] was 0.229; in [5] it was 0.142; in assay [6], -0.018; with Torsin-1A (Homo sapiens) [7], 0.505; in the assay with Torsin-1A (Homo sapiens) [8], 0.781; in [9] it was 0.739. The composite z-score in assay [11] was 0.57. Also, the z-score in [2] is -3.58 (inactive); in assay [3] it was 0.754 (inactive); in [4] it was -2.46 (inactive); in [10] it was 2.12 (inactive); in [12], 4.45 (inactive); in assay [13], -0.359 (inactive). Also, the z-score in assay [14] is 0.0835 (inactive); in [15] it was -1.81 (inactive); in assay [16] it was 1.21; in assay [17], -3.84 (inactive); in [18], -3.08 (inactive); in [19] it was -2.05. For the same compound, the z-score in [20] is 0.275.
